PubChem BioAssay AID1159580 (chemical genetic matrix, 2015)
The campaign covered roughly 5,500 compounds. About 2,000 (36%) were called active. Another 18% or so got no clear call; they are omitted. No stated cut-off is given here; in the data, active means normalized growth mostly below about 0.91 (no sharp cut-off); inconclusive means no clear call, values can overlap the other calls; inactive means mostly above about 0.92. Some of the results follow.

Test: chemical genetic growth profiling, strain panel (AID 1159580);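 further: tested at 20 µM; growth read once vehicle control cultures reached saturation at 30 °C; 1 = growth at the plate median or of vehicle wells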
Conditions: S. cerevisiae deletion strains, growth OD
[1] = locus YAL013W, strain DEP1, stronger effect = lower value
[2] = locus YJR075W, strain HOC1, stronger effect = lower value
[3] = locus YMR307W, strain GAS1, stronger effect = lower value
[4] = locus YNL153C, strain GIM3, stronger effect = lower value
[5] = locus YNL322C, strain KRE1, stronger effect = lower value
[6] = locus YAL040C, strain CLN3, stronger effect = lower value
[7] = locus YCL061C, strain MRC1 (second series), stronger effect = lower value
[8] = locus YDR150W, strain NUM1, stronger effect = lower value
[9] = locus YDR363W, strain ESC2, stronger effect = lower value
[10] = locus YER002W, strain NOP16, stronger effect = lower value
[11] = locus YGR078C, strain PAC10, stronger effect = lower value
[12] = locus YNL175C, strain NOP13, stronger effect = lower value
[13] = locus YNL197C, strain WHI3, stronger effect = lower value
[14] = locus YNL224C, strain SQS1, stronger effect = lower value
[15] = locus YOR083W, strain WHI5 (second series), stronger effect = lower value

Measured: normalized growth

CCC1C2CC3C4N(C)c5ccccc5C45CC(C2C5OC(C)=O)N3C1OC(C)=O (configuration not stated)
inactive: [1] 1.01 | locus YBR021W, strain FUR4, stronger effect = lower value 1.01 | locus YBR229C, strain ROT2, stronger effect = lower value 1 | locus YCL029C, strain bik1, stronger effect = lower value 1.02 | locus YDL035C, strain GPR1, stronger effect = lower value 1.02 | locus YDL074C, strain BRE1, stronger effect = lower value 1.04 | locus YDL101C, strain DUN1, stronger effect = lower value 1.01 | locus YDL134C, strain PPH21, stronger effect = lower value 1.02 | locus YDL185W, strain tfp1, stronger effect = lower value 1.02 | locus YDL192W, strain arf1, stronger effect = lower value 1.01 | locus YDR101C, strain arx1, stronger effect = lower value 1.01 | locus YDR162C, strain NBP2, stronger effect = lower value 1.01 | locus YDR318W, strain mcm21, stronger effect = lower value 1.01 | locus YDR388W, stronger effect = lower value 1.03 | locus YDR502C, strain sam2, stronger effect = lower value 1.02 | locus YEL061C, strain CIN8, stronger effect = lower value 1.01 | locus YER110C, stronger effect = lower value 1.03 | locus YER155C, strain BEM2, stronger effect = lower value 1 | locus YER167W, strain BCK2, stronger effect = lower value 1.02 | locus YGL078C, strain dbp3, stronger effect = lower value 1 | locus YGL086W, strain mad1, stronger effect = lower value 0.997 | locus YGL248W, strain PDE1, stronger effect = lower value 1.01 | locus YGR135W, strain pre9, stronger effect = lower value 1.01 | locus YGR252W, strain gcn5, stronger effect = lower value 1.02 | locus YHR030C, strain SLT2, stronger effect = lower value 1.02 | locus YHR079C, strain IRE1 (second series), stronger effect = lower value 1 | locus YHR094C, strain hxt1, stronger effect = lower value 1.01 | locus YHR129C, strain ARP1, stronger effect = lower value 1.02 | locus YHR200W, strain rpn10, stronger effect = lower value 1.02 | locus YIL066C, strain RNR3, stronger effect = lower value 1.02 | locus YIL073C, strain SPO22, stronger effect = lower value 1.08 | locus YIL125W, strain kgd1, stronger effect = lower value 1.03 | locus YIR030C, strain dcg1, stronger effect = lower value 1.01 | locus YJL095W, strain BCK1, stronger effect = lower value 1.01 | locus YJL134W, strain LCB3, stronger effect = lower value 1.02 | locus YJL168C, strain set2, stronger effect = lower value 1.02 | locus YJL187C, strain SWE1 (second series), stronger effect = lower value 1.01 | locus YJR043C, strain POL32, stronger effect = lower value 1.01 | [2] 1.04 | locus YKL009W, strain mrt4, stronger effect = lower value 1.02 | locus YKL068W, stronger effect = lower value 1 | locus YKL085W, strain MDH1 (second series), stronger effect = lower value 0.995 | locus YKL085W, strain MDH1, stronger effect = lower value 0.995 | locus YKR001C, strain vps1, stronger effect = lower value 1.03 | locus YLR039C, strain RIC1, stronger effect = lower value 1.07 | locus YLR058C, strain SHM2, stronger effect = lower value 1.01 | locus YLR102C, strain apc9, stronger effect = lower value 1.03 | locus YLR262C, strain YPT6, stronger effect = lower value 1.09 | locus YLR268W, strain sec22, stronger effect = lower value 1.02 | locus YLR330W, strain CHS5, stronger effect = lower value 1.02 | locus YLR342W, strain FKS1 (second series), stronger effect = lower value 1.03 | locus YLR371W, strain rom2, stronger effect = lower value 1.01 | locus YLR418C, strain cdc73, stronger effect = lower value 1.04 | locus YML016C, strain PPZ1, stronger effect = lower value 1.01 | locus YML032C, strain rad52, stronger effect = lower value 1.02 | locus YML124C, strain tub3, stronger effect = lower value 1.01 | locus YMR078C, strain ctf18, stronger effect = lower value 0.999 | locus YMR223W, strain ubp8, stronger effect = lower value 1.01 | locus YMR263W, strain SAP30, stronger effect = lower value 1.01 | [3] 0.992 | locus YNL067W, strain RPL9B, stronger effect = lower value 1.02 | locus YNL128W, strain TEP1, stronger effect = lower value 1.01 | [4] 1 | locus YNL233W, strain BNI4, stronger effect = lower value 1.02 | locus YNL250W, strain rad50, stronger effect = lower value 1.01 | locus YNL271C, strain bni1, stronger effect = lower value 1.01 | locus YNL298W, strain CLA4, stronger effect = lower value 1.02 | locus YNL307C, strain MCK1, stronger effect = lower value 1.02 | [5] 1.01 | locus YNR052C, strain pop2, stronger effect = lower value 1.02 | locus YOL006C, strain TOP1, stronger effect = lower value 1.14 | locus YOL012C, strain htz1 0.814 | locus YOL147C, strain pex11, stronger effect = lower value 1.02 | locus YOR061W, strain CKA2, stronger effect = lower value 1.01 | locus YOR069W, strain VPS5, stronger effect = lower value 1.01 | locus YOR136W, strain idh2, stronger effect = lower value 1.02 | locus YOR144C, strain elg1, stronger effect = lower value 1.01 | locus YOR184W, strain ser1, stronger effect = lower value 1.01 | locus YOR316C, strain cot1, stronger effect = lower value 1.02 | locus YPL055C, strain LGE1, stronger effect = lower value 1.04 | locus YPR119W, strain clb2, stronger effect = lower value 1 | locus YPR141C, strain kar3, stronger effect = lower value 1.01 | locus YPR163C, strain tif3, stronger effect = lower value 1.02 | locus YPR167C, strain met16, stronger effect = lower value 1.01 | strain wtn01, stronger effect = lower value 1.04

CO[C@H]1CC=C2CCN3CCC4=C(CC(=O)OC4)[C@]23C1
inactive: [6] 0.99 | [7] 1 | [8] 1.01 | [9] 1.07 | [10] 1.01 | [11] 1.01 | [2] 1.01 | [3] 0.999 | [4] 0.981 | [12] 1.01 | [13] 1.03 | [14] 0.997 | [5] 0.998 | [15] 1.06

Nc1ccn([C@H]2CC[C@@H](CO)O2)c(=O)n1
inactive: [1] 1.01 | [6] 1.01 | [7] 0.988 | [8] 0.994 | [9] 1.01 | [10] 0.987 | [11] 0.989 | [3] 0.993 | [4] 1.04 | [12] 1 | [13] 1 | [14] 0.997 | [15] 1.01
